Compound activity (PubChem BioAssay)
Rows were chosen to be rich in hits. Some 1.8% of all compounds tested hit in one or more screens of this group.
HDAC3 inh = human HDAC3 inhibition; O15379; recombinant HDAC3, fluorogenic peptide/trypsin coupled, fluorescence; inhibition, % at 8.3 µM; 320,000 tested, 0.15% active; AID 2718; in the data active means inhibition above about 26%, passing the limit was not always enough
GRK2 inh = human GRK2 inhibition via aptamer displacement; AID 488847; 330,000 tested, 0.59% active; P25098; bead flow cytometry, FAM-aptamer displacement from GRK2; inhibition of aptamer binding, % at 10 µM;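 active means inhibition of aptamer binding above 40%, roughly 3 SD of noise, on plates passing a quality check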;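 further: median bead fluorescence of bound FAM aptamer so fluorescent compounds give negative values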
Target sequence (P25098 whole entry, looked up): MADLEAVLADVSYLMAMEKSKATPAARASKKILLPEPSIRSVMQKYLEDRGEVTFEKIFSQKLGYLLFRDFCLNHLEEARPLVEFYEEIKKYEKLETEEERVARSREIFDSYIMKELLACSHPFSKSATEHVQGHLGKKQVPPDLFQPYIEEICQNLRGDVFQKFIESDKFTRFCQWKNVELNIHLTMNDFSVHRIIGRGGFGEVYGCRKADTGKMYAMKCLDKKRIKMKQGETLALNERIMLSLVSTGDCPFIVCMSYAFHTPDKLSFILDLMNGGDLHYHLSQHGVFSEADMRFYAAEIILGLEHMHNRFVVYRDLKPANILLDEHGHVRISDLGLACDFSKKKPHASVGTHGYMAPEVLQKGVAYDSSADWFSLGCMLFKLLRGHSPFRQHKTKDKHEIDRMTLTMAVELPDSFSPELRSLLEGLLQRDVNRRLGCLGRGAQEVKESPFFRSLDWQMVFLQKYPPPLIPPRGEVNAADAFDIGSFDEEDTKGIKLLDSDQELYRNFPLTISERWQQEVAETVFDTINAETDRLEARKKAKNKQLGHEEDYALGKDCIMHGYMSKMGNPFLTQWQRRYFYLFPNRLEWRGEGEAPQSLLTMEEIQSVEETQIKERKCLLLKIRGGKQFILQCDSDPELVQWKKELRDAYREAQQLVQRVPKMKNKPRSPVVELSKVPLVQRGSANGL
Cardio protect = protects H9c2 cardiomyocytes from peroxide injury. H2O2 injury protection, ATPLite, 2 h. protection from H2O2 cell death, % at 20 µM. 360,000 tested, 0.63% active. AID 588492;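 active means compounds giving at least 50% protection of heart cells from peroxide-induced death in the single-dose screen, raw or plate-pattern-corrected value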;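 further: 0% = DMSO wells with peroxide and 100% = DMSO wells without peroxide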
Neddyl block = blocks human cullin neddylation; 360,000 tested, 0.58% active; inhibition, % at 25 µM; P61081+Q13564; AID 651699; TR-FRET cullin neddylation, biochemical; in the data active means inhibition above about 36%
GRK2 CP1 = confirmation of human GRK2 inhibitors displacing RNA aptamer | shares compounds with GRK2 inh | bead-bound GRK2, FAM-aptamer displacement, flow cytometry | aptamer displacement, % at 10 µM | 2,000 tested, 4% active | AID 504451;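 active means aptamer displacement above 40%, near three times the noise of non-fluorescent compounds, on plates passing quality checks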;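 further: negative values mostly reflect intrinsic compound fluorescence rather than true enhancement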
Aptamer quench 1 = quenches fluorescent RNA aptamer, GRK2 hit artifact; shares compounds with GRK2 inh; Fluorescent RNA aptamer beads, quenching, flow cytometry; active compounds read high; fluorescence change (kMESF span), kMESF (test concentration not listed); 110 tested, under 10 active;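 active means compounds whose bead fluorescence drops by more than 37 kMESF across the dose range, marking them as dye quenchers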
FAM quench CP1 = quenches fluorescent RNA aptamer, GRK2 hit artifact | shares compounds with GRK2 inh | Carboxyfluorescein RNA aptamer on beads, flow cytometry quenching; active compounds read low | fluorescence response (% of DMSO), % at 10 µM | 2,000 tested, under 10 active;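 active means compounds that quench the bead-bound fluorescent RNA probe, cutting fluorescence to under half of the solvent control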;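 further: counterscreen run without GRK2 so only probe quenching by compound is measured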
GRK2 CP2 = confirmation of human GRK2 inhibitors binding RNA aptamer site | shares compounds with GRK2 inh | bead-bound GRK2, FAM-aptamer displacement, flow cytometry | inhibition of aptamer binding, % at 10 µM | 360 tested, under 10 active | AID 504782;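 active means inhibition of aptamer binding above 40%, about triple the noise seen with nonglowing compounds, on plates passing quality control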;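 further: negative values mostly come from compounds that fluoresce themselves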
FAM quench SP = quenches fluorescent RNA aptamer, GRK2 hit artifact | 360 tested, under 10 active | carboxyfluorescein RNA aptamer beads, flow cytometry quenching; active compounds read low | AID 588494 | shares compounds with GRK2 inh | fluorescence response vs DMSO, % at 10 µM;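 active means response vs DMSO under 50%, meaning signal dropped by over half, treated as fluorescence quencher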;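 further: labelled aptamer on streptavidin beads without GRK2 as a quench counter-screen; 100% = bead fluorescence of DMSO wells and lower means quenching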
* marks the source's active call; other numbers are inactive results; / = not tested or not shown.

SMILES	HDAC3 inh	GRK2 inh	Cardio protect	Neddyl block	GRK2 CP1	FAM quench CP1	others
O=c1[nH]c(O)c(C=Nc2ccccc2[N+](=O)[O-])c(=O)[nH]1	9	58*	/	/	/	/
CCC1(CCO)C(=O)NC(=S)NC1=O	/	/	6	-7	/	/
O=C(O)c1ccc(NC(=O)N2C[C@H]3C[C@@H](C2)c2cccc(=O)n2C3)cc1	2	0	1	0	/	/
CCOC(=O)c1cccc(C2=C(CNC(C)=O)[C@H]3CC[C@@H](C2)N3Cc2ccccc2)c1	/	/	-2	5	/	/
O=C(C(=O)N1CCOCC1)c1cn(Cc2ccc(F)cc2)c2ccccc12	1	2	4	-37	/	/
CCC(=Nc1ccc2c(c1)CCC2)c1c(O)n(C2CCCCC2)c(=O)[nH]c1=O	2	100*	-15	-35	1	108
O=c1[nH]c(=O)n(Cc2ccco2)c(O)c1C=NCc1ccc2c(c1)OCO2	12	0	10	-4	1	102
C[C@]12CCC3C(CCC4=C/C(=N/OCC(=O)NC(CCC(=O)O)C(=O)O)CC[C@@]43C)C1CCC2O (stereo partly drawn)	-1	0	1	-5	/	/
COC(=O)c1ccc(NC(=O)NC(=O)Oc2ccccc2)cc1	-1	81*	9	4	-1	98
COc1ccc(C(=O)O)cc1OC	/	/	0	0	/	/
C[C@H]1CN([C@@H](C)CO)C(=O)CCCn2nncc2CO[C@@H]1CN(C)C(=O)Oc1ccccc1	/	/	-6	-1	/	/
COc1ccc(-n2c(/C=C/c3ccc(O)c(OC)c3)nc3ccccc3c2=O)cc1	0	0	88*	10	/	/
O=C(O)c1cc[c]([Hg][Cl])cc1	95*	0	-29	-3	/	/
CCCCn1c(O)c(C=NCc2ccc3c(c2)OCO3)c(=O)[nH]c1=O	5	94*	2	-15	-1	96
COc1ccc(-n2c(/C=C/c3ccc4c(c3)OCO4)nc3ccccc3c2=O)cc1	4	18	2	34	/	/
C[C@]12CCC3C(C1CCC2=O)[C@H](O)C[C@H]1C[C@@H](O)CC[C@]31C (stereo partly drawn)	0	3	0	-8	/	/
CC[n+]1c(/C=C/C=C/c2ccc(N(C)C)cc2)sc2ccccc21	1	22	-18	1	/	/
O=c1c2ccccc2nc(/C=C/c2ccc(O)cc2)n1-c1ccc(O)cc1	1	2	55*	/	/	/
CC[n+]1c(/C=C/N(C)c2ccccc2)sc2ccc(Cl)cc21	1	92*	-16	-25	41*	108	Aptamer quench 1=26
O=C(c1ccc2nc3ccc(Cl)cc3c(=O)n2c1)N1CCC2(CC1)OCCO2	-53	0	2	/	/	/
CCOC(=O)c1cccc(C2=C(CNC(=O)c3cccnc3)[C@H]3CC[C@@H](C2)N3Cc2ccccc2)c1	/	/	55*	7	/	/
O=C1NC(=O)N(c2ccc3c(c2)OCO3)C(=O)/C1=C\c1ccc(-c2ccccc2C(=O)O)o1	3	60*	7	16	47*	96	Aptamer quench 1=4.3
Cc1cc(=O)oc2c(C)c(OCC(=O)N3CCN(Cc4ccccc4)CC3)ccc12	1	0	5	31	4	102
COc1cccc(-n2c(/C=C/c3ccc(O)c(O)c3)nc3ccccc3c2=O)c1	6	4	72*	25	/	/
O=C(Nc1ccccc1)Oc1ccccc1	1	3	3	7	/	/
SMILES	HDAC3 inh	GRK2 inh	Cardio protect	Neddyl block	GRK2 CP1	FAM quench CP1	others
COc1ccc(-n2c(/C=C/c3ccc(O)cc3)nc3ccccc3c2=O)cc1	-4	1	53*	32	/	/
O=C1NC(=O)N(c2ccc3c(c2)OCO3)C(=O)/C1=C/c1ccc(N2CCCCC2)o1	2	0	11	-9	/	/
O=c1c2ccccc2nc(/C=C/c2ccc(O)cc2)n1-c1cccc(O)c1	-9	4	39	/	/	/
CCN(CC)C(=O)c1ccc(NC(=O)COC(=O)c2ccc(Cl)s2)cc1	1	0	-6	-3	/	/
c1ccc(CN2Cc3ccccc3-n3nncc3C2)nc1	/	/	5	0	/	/
COc1ccc2c(c1)c(C(=O)CN1CCC3(CC1)OCCO3)c(C)n2Cc1ccccc1	5	1	-7	-6	/	/
N#CCCn1cc(C(=O)Nc2ccc([N+](=O)[O-])cc2)c(-c2ccc3c(c2)OCCO3)n1	7	66*	-3	-37	/	/	GRK2 CP2=22;FAM quench SP=100
CCOc1ccccc1-n1c(O)c(C=Nc2ccc(N(CC)CC)cc2)c(=O)[nH]c1=O	3	1	-9	-18	/	/
O=C(O)C1CN2CCC1CC2 (stereo not drawn)	-9	0	3	0	/	/
CC(C)(C)C(=O)O[C@H]1CC[C@@]2(C)C(=CC(=O)C3C2CC[C@]2(C)C(=O)[C@H](O)CC32)C1 (stereo partly drawn)	4	0	-4	0	/	/
NCCc1c[nH]c2ccccc12	0	62*	6	-4	-6	100
CC(=Nc1ccc2c(c1)CCC2)c1c(O)n(C2CCCCC2)c(=O)[nH]c1=O	-5	0	-6	-39	/	/
S=C1CN=C(c2ccccc2)c2cc(Cl)ccc2N1	1	0	10	12	/	/
C[C@]12CCC3C(CCC4=C/C(=N/OCC(=O)NC(CCC(N)=O)C(=O)O)CC[C@@]43C)C1CCC2O (stereo partly drawn)	0	0	6	8	3	99
CC(C)N1C(=O)/C(=C/C=C/c2ccco2)C(=O)N(Cc2ccco2)C1=O	14	16	11	11	11	103
NC(=O)C1CCN(/C=C2\C(=O)NC(=O)N(Cc3ccco3)C2=O)CC1	-7	47*	4	0	20	99
Cc1ccc(NC(=O)c2cn(CCC#N)nc2-c2ccc3c(c2)OCCO3)c([N+](=O)[O-])c1	2	3	7	-17	/	/
COc1ccccc1-n1c(O)c(C=NCc2ccc3c(c2)OCO3)c(=O)[nH]c1=O	13	1	17	-3	/	/
CCN1/C(=C\C=C\C2=[N+](CC)c3ccccc3C2(C)C)C(C)(C)c2ccccc21	5	70*	-30	-64	24	100
O=C(O)c1cccc2c1NC(C(=O)O)C1CC(Sc3ccccc3[N+](=O)[O-])C(Cl)C21 (stereo not drawn)	4	60*	-2	-9	41*	104	Aptamer quench 1=8.5
